Screens: PubChem BioAssay, several laboratories
Rows were chosen to be rich in hits. Some 4.3% of all compounds tested hit in one or more screens of this group.
MITF TRPM1 HTS: increases MITF-driven TRPM1 promoter luciferase signal; SK-MEL-5 TRPM1-promoter luciferase, 24 h; % of positive control, neutral wells = 0; activation, % at 12.5 µM; 300,000 tested, 0.75% active; AID 588334;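 active = mean activation of at least 80% with every replicate also reaching 80%; inconclusive = mean reaches 80% but some replicate falls short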;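 note: 0% = neutral control wells and 100% = parthenolide positive control wells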
SMARCA2 act: activators of SMARCA2 function | MG213 cells, MMTV-luciferase reporter, dexamethasone, overnight | activation, % at 9.1 µM | 370,000 tested, 1% active; in the data active = activation above about 7.8%;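 note: 0% = vehicle wells and 100% = reference activator wells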
FGF22 binding: binders of recombinant human FGF22 by thermal shift. Q9HCT0. SYPRO orange fluorescence; percent of sucrose octasulfate shift, DMSO zero. activity (Tm shift, normalised), % at 9.99 µM. 340,000 tested, 1.5% active;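 active = mean Tm shift, scaled 0 neutral to 100 positive control, at about 1.3% or above, every replicate too, limit read from the data; inconclusive = no clear call, values can overlap the other calls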
Target sequence (Q9HCT0 whole entry, looked up): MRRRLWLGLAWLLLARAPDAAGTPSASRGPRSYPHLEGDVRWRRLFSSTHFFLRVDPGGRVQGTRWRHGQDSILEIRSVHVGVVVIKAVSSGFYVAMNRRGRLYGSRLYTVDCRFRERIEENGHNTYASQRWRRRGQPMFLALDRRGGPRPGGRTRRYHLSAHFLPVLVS
MLL AF4-AF9 inh: inhibitors of human MLL-AF4/AF9 interaction; P42568; AlphaScreen, biotin-AF4 peptide binding to FLAG-AF9; inhibition, % at 10 µM; 350,000 tested, 0.47% active; AID 651704;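 active = every replicate reaching a set inhibition limit, whatever the replicate mean, cut at about 25% in these data; inconclusive = mean inhibition reaches that limit but some replicates miss it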;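 note: 0% = plate neutral control median and 100% = total signal loss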
Wnt act: activates Wnt/beta-catenin signaling in a reporter cell assay; activator, plate reader; activation, % at 9.35 µM; 300,000 tested, 1.2% active; in the data active = activation above about 30%, passing the limit was not always enough; inconclusive = no clear call, values can overlap the other calls;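 note: 0% = neutral control wells and 100% = positive control wells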
esBAF inh: SWI/SNF esBAF complex inhibition. mouse ES cells, Bmi1-luciferase knock-in reporter, 24 h; 100% = twice the neutral-well signal. reporter increase, % at 12.5 µM. 350,000 tested, 2% active; in the data active = activation above about 40%; inconclusive = no clear call, values can overlap the other calls;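 note: 0% = median of the plate's neutral control wells and 100% = double that signal; a rise in the Bmi1 reporter signal indicates esBAF inhibition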
* marks the source's active call; other numbers are inactive results.

COc1ccc(CNS(=O)(=O)CCNC(=O)c2ccc3c(c2)OCO3)cc1 was read as MITF TRPM1 HTS -1, SMARCA2 act 1, FGF22 binding 0, MLL AF4-AF9 inh 1, Wnt act -3 and esBAF inh -1.
CCCC#Cc1ccc(CC[C@H]2O[C@H]3CC[C@@H](CO)O[C@H]3C[C@@H]2n2cc(C(C)(C)O)nn2)cc1 was read as MLL AF4-AF9 inh -4.
Cc1ccc(C(=O)Nc2cccnc2)cc1Cl was read as SMARCA2 act 2, FGF22 binding 0, MLL AF4-AF9 inh 2, Wnt act 7 and esBAF inh 55*.
C[C@H]1CN([C@@H](C)CO)C(=O)c2cccc(NC(=O)c3cnccn3)c2O[C@@H]1CN(C)S(C)(=O)=O was read as FGF22 binding 0, MLL AF4-AF9 inh 1 and esBAF inh -1.
For O=c1c2c3c(sc2nc2n1CCCCC2)CCCC3 the results were SMARCA2 act 4, Wnt act 39* and esBAF inh 50*.
Screening c1ccc(-c2nc(-c3nccc4ccccc34)oc2-c2ccccc2)cc1 returned MITF TRPM1 HTS 109*, SMARCA2 act 4, FGF22 binding 0, MLL AF4-AF9 inh -2 and Wnt act 27.
For Cc1c(OCC(=O)N(C)c2ccccc2)ccc2c3c(c(=O)oc12)CCC3 the results were MITF TRPM1 HTS 7, SMARCA2 act -2, FGF22 binding 0, MLL AF4-AF9 inh 32*, Wnt act -3 and esBAF inh 3.
For O=C(NCCCc1ccccc1)c1ccc(-n2cncn2)c([N+](=O)[O-])c1 the results were MITF TRPM1 HTS -5, SMARCA2 act -1, FGF22 binding 0, MLL AF4-AF9 inh 1 and Wnt act -4.
Screening C[C@H](CO)N1C[C@H](C)[C@H](CN(C)Cc2ccc(C(F)(F)F)cc2)OCCCC[C@H](C)Oc2ccc(N(C)C)cc2C1=O returned FGF22 binding 0, MLL AF4-AF9 inh 32* and esBAF inh -2.
`CC(=O)c1cccc(NC(=S)N2CCC(Cc3ccccc3)CC2)c1` gave MITF TRPM1 HTS -11, SMARCA2 act -2, FGF22 binding 0, MLL AF4-AF9 inh 0 and Wnt act -2.
`CNC[C@@H]1OCc2cn(nn2)CCCC(=O)N([C@H](C)CO)C[C@@H]1C` gave esBAF inh -5.
`CCCN1CCN(C(=O)c2ccc3nc(CC)c(CC)nc3c2)CC1` gave MITF TRPM1 HTS 9, SMARCA2 act -2, FGF22 binding 0, MLL AF4-AF9 inh -1, Wnt act 2 and esBAF inh -6.
For O=C(Nc1ccc2c(c1)Cc1ccccc1-2)c1ccccc1F the results were SMARCA2 act 3, FGF22 binding 0, MLL AF4-AF9 inh 0 and Wnt act 49*.
For COc1ccccc1OCC(=O)N/N=C1\CCc2ccccc21 the results were MITF TRPM1 HTS 50, SMARCA2 act 0 and esBAF inh 46*.
O=C(CSc1nnc(-c2ccncc2)o1)Nc1cc(Cl)ccc1C(=O)O was read as MITF TRPM1 HTS -5, SMARCA2 act -2, FGF22 binding 0, MLL AF4-AF9 inh -10, Wnt act -2 and esBAF inh 0.
For O=C(COC(=O)c1ccccc1Cl)NC1CCCCCC1 the results were MITF TRPM1 HTS 56, SMARCA2 act 2, FGF22 binding 0, MLL AF4-AF9 inh 0, Wnt act -4 and esBAF inh 69*.
Screening CNC[C@H]1OCCCC[C@H](C)Oc2ccc(NS(C)(=O)=O)cc2C(=O)N([C@H](C)CO)C[C@@H]1C returned FGF22 binding 0, MLL AF4-AF9 inh -5 and esBAF inh 1.
For CCOC(=O)N1CCN(C(=O)CNC(=O)c2ccccc2F)CC1 the results were MITF TRPM1 HTS 19, SMARCA2 act -2, FGF22 binding 0, MLL AF4-AF9 inh -2, Wnt act 5 and esBAF inh 32.
O=[N+]([O-])c1ccc(C=NNC(=S)Nc2ccc(F)cc2)cc1 was read as MITF TRPM1 HTS 2, SMARCA2 act -3, FGF22 binding 44*, MLL AF4-AF9 inh 0, Wnt act -1 and esBAF inh 14.
COc1ccc(OCc2cc(C(=O)NCC3CCOCC3)no2)c(Cl)c1 was read as MITF TRPM1 HTS 31, SMARCA2 act 6, FGF22 binding -1, MLL AF4-AF9 inh -35, Wnt act 14 and esBAF inh 55*.
`O=c1oc(CCCO)cc2ccc(/C=C/c3cccc([N+](=O)[O-])c3)cc12` gave MITF TRPM1 HTS 92*, SMARCA2 act 6, FGF22 binding 0, MLL AF4-AF9 inh 3, Wnt act inconclusive and esBAF inh 49*.
COc1ccc(S(=O)(=O)Nc2ccc3c(c2)C(=O)N([C@H](C)CO)C[C@@H](C)[C@@H](CN(C)C(=O)Nc2c(C)noc2C)OCCCC[C@@H](C)O3)cc1 was read as FGF22 binding 0, MLL AF4-AF9 inh -2 and esBAF inh -3.
C[C@@H]1CN([C@H](C)CO)C(=O)c2cc(NS(C)(=O)=O)ccc2O[C@@H](C)CCCCO[C@H]1CN(C)C(=O)Nc1ccc2c(c1)OCO2 was read as FGF22 binding 0, MLL AF4-AF9 inh 1 and esBAF inh 4.
OC(c1ccccc1)(c1ccccc1)C1CCN(CCCNc2cccc(Br)c2)CC1 was read as SMARCA2 act -4.
For CN(Cc1ccsc1)C(=O)CCc1nnc(CCCc2ccccc2)o1 the results were MITF TRPM1 HTS 76, SMARCA2 act -1, FGF22 binding 0, MLL AF4-AF9 inh -1, Wnt act 33* and esBAF inh inconclusive.
Cc1ccc(Nc2nc3c(c(=O)[nH]2)CCCC3)cc1 was read as MITF TRPM1 HTS 37, SMARCA2 act -2 and esBAF inh 70*.
For COc1ccc(C2CC(c3ccc(Cl)cc3)=NN2c2ccc(S(N)(=O)=O)cc2)cc1 (stereo unspecified) the results were MITF TRPM1 HTS 10, SMARCA2 act -6, MLL AF4-AF9 inh -23, Wnt act -1 and esBAF inh -1.
For COc1ccc(-c2csc(N(CC(C)C)C(=O)c3ccco3)n2)cc1 the results were MITF TRPM1 HTS 2, SMARCA2 act 2, FGF22 binding 0, MLL AF4-AF9 inh 1, Wnt act 2 and esBAF inh 10.
Screening Cc1cc(C(=O)NCc2ccccc2)no1 returned MITF TRPM1 HTS -7, SMARCA2 act -1, FGF22 binding 0, MLL AF4-AF9 inh 5, Wnt act 0 and esBAF inh 1.
For Cc1ccc(O)c(C(=O)c2cnn(-c3ccccc3)c2)c1 the results were MITF TRPM1 HTS 8, SMARCA2 act 3, Wnt act 14 and esBAF inh 50*.
For CC(C)OC(=O)CSc1nc2c(cc1C#N)CCCCC2 the results were MITF TRPM1 HTS 34, SMARCA2 act 5, FGF22 binding 0, MLL AF4-AF9 inh -5, Wnt act 10 and esBAF inh 71*.
Screening Cc1ccc(CSc2nc3c(c(N(C)C)n2)CCCC3)cc1 returned MITF TRPM1 HTS 5, SMARCA2 act -1 and esBAF inh -2.
O=C(NNC(=O)C1CC1)c1cc2cc3ccccc3nc2s1 was read as MITF TRPM1 HTS 10, SMARCA2 act -1, FGF22 binding 43*, MLL AF4-AF9 inh -11 and Wnt act -4.
